Values joined by “and” are separate entries in the source; they are usually repeats but may differ in a detail not shown here. Equal entries are not always repeated. Screen size: about 5,500 compounds; about 2,000 (36%) were called active. Inconclusive results (about 18%) are left out. Cut-off read from the data, not from the text of the source: active = normalized growth mostly below about 0.91 (no sharp cut-off); inconclusive = no clear call, values can overlap the other calls; inactive = mostly above about 0.92. This is one part of the list.
Experiment: chemical genetic growth profiling, strain panel (AID 1159580);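 note: tested at 20 µM; growth read once vehicle control cultures reached saturation at 30 °C; 1 = growth at the plate median or of vehicle wells; lower values mean less growth of the strain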
Conditions: S. cerevisiae deletion strains, growth OD

Measured: normalized growth

NS(=O)(=O)c1cc(C2(O)NC(=O)c3ccccc32)ccc1Cl (stereo not given)
inactive: locus YAL021C, strain ccr4, stronger effect = lower value 0.958 | locus YAL026C, strain drs2, stronger effect = lower value 0.991 | locus YAL030W, strain snc1, stronger effect = lower value 0.993 | locus YBL061C, strain skt5, stronger effect = lower value 0.996 | locus YBR009C, strain hhf1, stronger effect = lower value 1.01 | locus YBR021W, strain FUR4, stronger effect = lower value 1.02 | locus YBR023C, strain chs3, stronger effect = lower value 0.992 | locus YBR171W, strain sec66, stronger effect = lower value 0.985 | locus YBR229C, strain ROT2, stronger effect = lower value 1.01 | locus YBR231C, strain swc5, stronger effect = lower value 0.972 | locus YBR279W, strain paf1, stronger effect = lower value 0.996 | locus YCL011C, strain gbp2, stronger effect = lower value 0.99 | locus YCL016C, strain dcc1, stronger effect = lower value 0.987 | locus YCL029C, strain bik1, stronger effect = lower value 1.02 | locus YCL061C, strain MRC1, stronger effect = lower value 0.986 | locus YCL069W, strain vba3, stronger effect = lower value 0.999 | locus YCR088W, strain abp1, stronger effect = lower value 0.994 | locus YDL005C, strain med2, stronger effect = lower value 0.974 | locus YDL035C, strain GPR1, stronger effect = lower value 0.997 | locus YDL040C, strain nat1, stronger effect = lower value 0.995 | locus YDL074C, strain BRE1, stronger effect = lower value 1.03 | locus YDL101C, strain DUN1, stronger effect = lower value 1.02 | locus YDL134C, strain PPH21, stronger effect = lower value 1 | locus YDL185W, strain tfp1, stronger effect = lower value 1.03 | locus YDL192W, strain arf1, stronger effect = lower value 1.01 | locus YDR001C, strain nth1, stronger effect = lower value 0.99 | locus YDR069C, strain doa4, stronger effect = lower value 0.993 | locus YDR101C, strain arx1, stronger effect = lower value 1 | locus YDR137W, strain rgp1, stronger effect = lower value 1.01 | locus YDR159W, strain sac3, stronger effect = lower value 1.01 | locus YDR162C, strain NBP2, stronger effect = lower value 1.01 | locus YDR195W, strain ref2 0.929 | locus YDR297W, strain sur2, stronger effect = lower value 0.995 | locus YDR318W, strain mcm21, stronger effect = lower value 1.02 | locus YDR334W, strain swr1, stronger effect = lower value 1.01 | locus YDR335W, strain msn5, stronger effect = lower value 0.991 | locus YDR388W, stronger effect = lower value 1.02 | locus YDR392W, strain spt3, stronger effect = lower value 1.04 | locus YDR502C, strain sam2, stronger effect = lower value 1.02 | locus YEL003W, strain gim4, stronger effect = lower value 0.985 | locus YEL037C, strain rad23, stronger effect = lower value 0.992 | locus YEL061C, strain CIN8 (second series), stronger effect = lower value 1 | locus YEL061C, strain CIN8, stronger effect = lower value 1.01 | locus YER015W, strain faa2, stronger effect = lower value 0.985 | locus YER016W, strain bim1, stronger effect = lower value 0.997 | locus YER110C, stronger effect = lower value 1.02 | locus YER111C, strain swi4, stronger effect = lower value 0.997 | locus YER155C, strain BEM2 (second series), stronger effect = lower value 0.939 | locus YER155C, strain BEM2, stronger effect = lower value 1.01 | locus YER167W, strain BCK2, stronger effect = lower value 1.01 | locus YFR010W, strain ubp6, stronger effect = lower value 0.982 | locus YGL078C, strain dbp3, stronger effect = lower value 1.02 | locus YGL086W, strain mad1, stronger effect = lower value 1.01 | locus YGL167C, strain pmr1, stronger effect = lower value 0.99 | locus YGL173C, strain kem1, stronger effect = lower value 0.968 | locus YGL227W, strain vid30, stronger effect = lower value 0.997 | locus YGL240W, strain doc1, stronger effect = lower value 0.964 | locus YGL248W, strain PDE1, stronger effect = lower value 1.02 | locus YGL253W, strain hxk2, stronger effect = lower value 1 | locus YGR078C, strain PAC10, stronger effect = lower value 1.02 | locus YGR135W, strain pre9, stronger effect = lower value 1.04 | locus YGR229C, strain SMI1, stronger effect = lower value 1.01 | locus YGR252W, strain gcn5, stronger effect = lower value 0.991 | locus YHR013C, strain ard1, stronger effect = lower value 0.952 | locus YHR027C, strain rpn1, stronger effect = lower value 0.99 | locus YHR030C, strain SLT2, stronger effect = lower value 1.01 and 0.984 | locus YHR079C, strain IRE1 (second series), stronger effect = lower value 1.01 | locus YHR079C, strain IRE1, stronger effect = lower value 0.99 | locus YHR094C, strain hxt1, stronger effect = lower value 1.01 | locus YHR129C, strain ARP1, stronger effect = lower value 1.01 | locus YHR142W, strain chs7, stronger effect = lower value 1.01 | locus YHR200W, strain rpn10, stronger effect = lower value 1.02 | locus YIL066C, strain RNR3, stronger effect = lower value 1.01 | locus YIL073C, strain SPO22, stronger effect = lower value 1.06 | locus YIL125W, strain kgd1, stronger effect = lower value 1.01 | locus YIR030C, strain dcg1, stronger effect = lower value 1.03 | locus YJL092W, strain hpr5, stronger effect = lower value 0.993 | locus YJL095W, strain BCK1 (second series), stronger effect = lower value 0.997 | locus YJL095W, strain BCK1, stronger effect = lower value 1.03 and 0.98 | locus YJL115W, strain asf1, stronger effect = lower value 0.983 | locus YJL129C, strain trk1, stronger effect = lower value 0.979 | locus YJL134W, strain LCB3, stronger effect = lower value 1 | locus YJL154C, strain vps35, stronger effect = lower value 0.984 | locus YJL164C, strain tpk1, stronger effect = lower value 0.981 | locus YJL166W, strain qcr8, stronger effect = lower value 0.977 | locus YJL168C, strain set2, stronger effect = lower value 1.02 | locus YJL187C, strain SWE1 (second series), stronger effect = lower value 1.03 | locus YJL187C, strain SWE1, stronger effect = lower value 0.991 | locus YJR043C, strain POL32, stronger effect = lower value 0.986 | locus YJR066W, strain TOR1, stronger effect = lower value 0.946

Reference: PubChem BioAssay AID1159580 (chemical genetic matrix, 2015)
